The values below come from PubChem BioAssay.

Assay [1] relates to Plasmodium falciparum Sir2 (PF13_0152, Sir2A). Nature of the assay: Plasmodium falciparum Sir2A binding compounds – biochemical, small-molecule microarray, 635 nm fluorescence, primary screen (AID 1098).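 Also: score merges spot fluorescence intensity with its signal-to-noise ratio.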 Conditions: fluorescence 635 nm, higher = more signal.
The nature of assay [2]: probe aDKK1 binding to arrayed compounds – biochemical, biotinylated probe, 635/667 nm fluorescence, primary screen (AID 1099).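 Also: score merges 667nm spot fluorescence with signal to noise across triplicate slides.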 Conditions: small-molecule microarray, higher = more signal.
The nature of assay [3]: probe aCHRDL2 binding to arrayed compounds – biochemical, biotinylated probe, 635/667 nm fluorescence, primary screen (AID 1100). Conditions: small-molecule microarray, higher = more signal.
A short description of assay [4]: change in splice reporter luminescence, either direction, cell-based, HEK293, spliceosome inhibition project, primary screen (AID 1101).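 Also: HEK293 cells carrying a splicing-competent luciferase reporter gene; test concentration not given here.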 Conditions: HEK293 splicing luciferase reporter, 24 h, higher = more signal, called active from +8 up or from −8 down.
The target in assay [5] is Fibroblast growth factor 10 (Homo sapiens) (UniProt O15520). Nature of the assay: compounds binding fibroblast growth factor 10 – biochemical, small-molecule microarray, 635 nm fluorescence, primary screen (AID 1102). Conditions: FGF10 binding, fluorescence 635 nm, higher = more signal.
Assay [6] has as its system glycogen synthase kinase-3 (GSK3A per assay name; protocol says GSK3B). Nature of the assay: compounds binding glycogen synthase kinase-3 – biochemical, small-molecule microarray, 635 nm fluorescence, GSK3A, primary screen (AID 1103). Also: the record names both GSK3A and GSK3B. Conditions: fluorescence 635 nm, higher = more signal.
The target of assay [7] is Epidermal growth factor receptor (Homo sapiens) (UniProt P00533). Nature of the assay: compounds binding epidermal growth factor receptor – biochemical, small-molecule microarray, 635 nm fluorescence, primary screen (AID 1104).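 Also: score merges 667 nm emission intensity with spot signal to noise over triplicate slides.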 The following applies: EGFR binding, higher = more signal.
For assay [8], the target named is Follistatin-related protein 3 (Homo sapiens) (UniProt O95633). Nature of the assay: compounds binding follistatin-related protein 3 – biochemical, small-molecule microarray, 635 nm fluorescence, primary screen (AID 1105).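 Also: score merges emission near 667 nm and signal to noise per printed spot across three slides.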 Conditions: FSTL3 binding, higher = more signal.
Assay [9] addresses Dickkopf-related protein 1 (Homo sapiens) (UniProt O94907). Nature of the assay: small molecules binding DKK1 protein – biochemical, small-molecule microarray, 635 nm fluorescence scan, primary screen (AID 1106).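 Also: score merges emission near 667 nm with signal to noise over three replicate slides.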 The following applies: higher = more signal.
For assay [10], the system named is Inhibin beta A chain (activin A). Nature of the assay: small molecules binding activin A – biochemical, small-molecule microarray, 635 nm fluorescence scan, primary screen (AID 1107).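 Also: mouse activin A protein probed at 4.33 µg/mL on printed slides; score merges bound-protein fluorescence near 667 nm with spot signal-to-noise.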 Conditions: INHBA, higher = more signal.
Assay [11] relates to Human papillomavirus type 1a protein E7 (residues 44-93). Nature of the assay: small molecules binding HPV E7 44-93 – biochemical, small-molecule microarray, residues 44-93, 635 nm fluorescence, primary screen (AID 1108).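 Also: E7 fragment applied at 1 µg/mL in TBST for 1 h at 4 C; score combines spot fluorescence with its signal to noise ratio.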 Conditions: fluorescence 635 nm, higher = more signal.
Assay [12] can be described thus: hepatitis C replication reporter changes, two-sided – Huh7 cells, luciferase reporter, HCV replication inhibitor project, primary screen (AID 1109).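 Also: huh7 hepatoma cells harbouring a luciferase neomycin HCV replicon reporter; luciferase luminescence as measure of HCV replicon replication; test concentration not given here.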 The following applies: Huh7 HCV replicon luciferase reporter, 48 h; higher = more signal.
In assay [13] the target is Left-right determination factor 2 (Homo sapiens) (UniProt O00292). Nature of the assay: small molecules binding LEFTY2 protein – biochemical, small-molecule microarray, 635 nm fluorescence scan, primary screen (AID 1110). Conditions: higher = more signal.
For assay [14], the target named is Calmodulin-1 (Homo sapiens) (UniProt P0DP23). Nature of the assay: small molecules binding calmodulin-1 with EGTA – biochemical, small-molecule microarray, Cy5-labelled CALM1, profiling panel (AID 1111).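 Also: labelled calmodulin applied in Tris saline Tween buffer holding calcium plus EGTA and DTT.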 Conditions: Cy5-CALM1 binding fluorescence, higher = more signal.
The target is the same in assay [15]. Nature of the assay: small molecules binding Ca-loaded calmodulin-1 – biochemical, small-molecule microarray, Cy5-labelled CALM1, plus calcium, artefact control for SMM control-protein annotation, profiling panel (AID 1112).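 Also: score merges spot fluorescence with signal to noise from triplicate slides.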 Conditions: Cy5-CALM1 binding fluorescence, higher = more signal.
Assay [16] can be described thus: probe aWnt5a binding to arrayed compounds – biochemical, biotinylated probe, 635/667 nm fluorescence, primary screen (AID 1113).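 Also: score merges 667 nm fluorescence intensity with signal-to-noise per printed feature.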 The following applies: small-molecule microarray, higher = more signal.
Assay [17] in a line: probe aShh binding to arrayed compounds – biochemical, biotinylated probe, 635/667 nm fluorescence, primary screen (AID 1114).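 Also: probe is biotin-labelled aShh protein from a stem cell growth factor screen; measures binding of labelled protein to compounds printed on the slide; score merges feature fluorescence at 667 nm with signal-to-noise.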 The following applies: small-molecule microarray, higher = more signal.
Assay [18] can be described thus: probe aNog binding to arrayed compounds – biochemical, biotinylated probe, 635/667 nm fluorescence, primary screen (AID 1115).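 Also: probe is biotinylated aNog protein used at 0.15 µg/mL for 1 h at 4 C; z-score combines 667 nm fluorescence of each spot with its signal to noise.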 The following applies: small-molecule microarray, higher = more signal.
The target of assay [19] is Torsin-1A-interacting protein 1 (Homo sapiens) (UniProt Q5JTV8). Nature of the assay: compound microarray binding of lysate hLAP1 – cell lysate, small-molecule microarray, COS7 lysate, 635/667 nm fluorescence, primary screen (AID 1116). The following applies: 635 nm fluorescence, higher = more signal.
The target in assay [20] is Alpha-bungarotoxin (Bungarus multicinctus) (UniProt P60615). Nature of the assay: compounds binding labelled alpha-BTX control protein – biochemical, small-molecule microarray, Alexa647 label, 635/667 nm fluorescence, artefact control for SMM control protein annotation, profiling panel (AID 1117). Conditions: alpha-BTX-A647 binding fluorescence, higher = more signal.

Activity calls are given as the source filed them.

Chain of Alpha-bungarotoxin (Bungarus multicinctus) (P60615 whole entry, looked up): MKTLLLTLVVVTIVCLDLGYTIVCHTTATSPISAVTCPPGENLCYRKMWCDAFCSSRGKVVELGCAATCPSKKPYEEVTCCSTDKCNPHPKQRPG
Chain of Follistatin-related protein 3 (Homo sapiens) (O95633 whole entry, looked up): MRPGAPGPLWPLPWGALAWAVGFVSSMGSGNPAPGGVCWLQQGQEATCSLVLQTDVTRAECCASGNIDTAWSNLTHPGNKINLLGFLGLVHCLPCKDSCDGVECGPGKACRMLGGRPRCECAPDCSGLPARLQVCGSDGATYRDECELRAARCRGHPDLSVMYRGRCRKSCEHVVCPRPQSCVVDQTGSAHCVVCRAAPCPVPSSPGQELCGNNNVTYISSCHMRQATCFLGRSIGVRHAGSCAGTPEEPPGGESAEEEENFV
Chain of Torsin-1A-interacting protein 1 (Homo sapiens) (Q5JTV8 whole entry, looked up): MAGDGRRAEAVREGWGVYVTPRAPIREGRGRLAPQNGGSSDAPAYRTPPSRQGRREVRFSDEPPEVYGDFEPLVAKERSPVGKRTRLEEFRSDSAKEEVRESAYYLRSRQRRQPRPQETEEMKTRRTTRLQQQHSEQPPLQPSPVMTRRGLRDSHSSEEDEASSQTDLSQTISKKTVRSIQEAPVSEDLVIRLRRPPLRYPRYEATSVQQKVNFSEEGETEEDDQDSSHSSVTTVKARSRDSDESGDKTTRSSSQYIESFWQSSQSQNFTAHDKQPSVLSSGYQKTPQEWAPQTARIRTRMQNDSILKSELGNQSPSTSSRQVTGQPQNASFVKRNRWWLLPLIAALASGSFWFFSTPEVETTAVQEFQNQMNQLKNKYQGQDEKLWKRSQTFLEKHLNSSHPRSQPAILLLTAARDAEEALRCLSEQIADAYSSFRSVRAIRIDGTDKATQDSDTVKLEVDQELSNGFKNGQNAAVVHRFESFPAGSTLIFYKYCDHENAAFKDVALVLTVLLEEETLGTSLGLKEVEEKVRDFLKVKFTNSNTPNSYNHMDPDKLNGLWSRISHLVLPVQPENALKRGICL
Chain of Left-right determination factor 2 (Homo sapiens) (O00292 whole entry, looked up): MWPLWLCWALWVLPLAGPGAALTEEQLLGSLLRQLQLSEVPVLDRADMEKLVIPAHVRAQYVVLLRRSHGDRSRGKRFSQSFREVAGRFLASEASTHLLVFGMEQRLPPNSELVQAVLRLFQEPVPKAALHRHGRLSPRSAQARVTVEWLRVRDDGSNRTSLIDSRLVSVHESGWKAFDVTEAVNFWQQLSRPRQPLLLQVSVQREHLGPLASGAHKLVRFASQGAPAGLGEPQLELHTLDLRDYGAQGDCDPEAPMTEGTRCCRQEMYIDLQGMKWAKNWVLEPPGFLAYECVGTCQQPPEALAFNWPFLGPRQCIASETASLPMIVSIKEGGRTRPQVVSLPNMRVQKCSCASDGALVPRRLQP
Chain of Epidermal growth factor receptor (Homo sapiens) (P00533 whole entry, looked up): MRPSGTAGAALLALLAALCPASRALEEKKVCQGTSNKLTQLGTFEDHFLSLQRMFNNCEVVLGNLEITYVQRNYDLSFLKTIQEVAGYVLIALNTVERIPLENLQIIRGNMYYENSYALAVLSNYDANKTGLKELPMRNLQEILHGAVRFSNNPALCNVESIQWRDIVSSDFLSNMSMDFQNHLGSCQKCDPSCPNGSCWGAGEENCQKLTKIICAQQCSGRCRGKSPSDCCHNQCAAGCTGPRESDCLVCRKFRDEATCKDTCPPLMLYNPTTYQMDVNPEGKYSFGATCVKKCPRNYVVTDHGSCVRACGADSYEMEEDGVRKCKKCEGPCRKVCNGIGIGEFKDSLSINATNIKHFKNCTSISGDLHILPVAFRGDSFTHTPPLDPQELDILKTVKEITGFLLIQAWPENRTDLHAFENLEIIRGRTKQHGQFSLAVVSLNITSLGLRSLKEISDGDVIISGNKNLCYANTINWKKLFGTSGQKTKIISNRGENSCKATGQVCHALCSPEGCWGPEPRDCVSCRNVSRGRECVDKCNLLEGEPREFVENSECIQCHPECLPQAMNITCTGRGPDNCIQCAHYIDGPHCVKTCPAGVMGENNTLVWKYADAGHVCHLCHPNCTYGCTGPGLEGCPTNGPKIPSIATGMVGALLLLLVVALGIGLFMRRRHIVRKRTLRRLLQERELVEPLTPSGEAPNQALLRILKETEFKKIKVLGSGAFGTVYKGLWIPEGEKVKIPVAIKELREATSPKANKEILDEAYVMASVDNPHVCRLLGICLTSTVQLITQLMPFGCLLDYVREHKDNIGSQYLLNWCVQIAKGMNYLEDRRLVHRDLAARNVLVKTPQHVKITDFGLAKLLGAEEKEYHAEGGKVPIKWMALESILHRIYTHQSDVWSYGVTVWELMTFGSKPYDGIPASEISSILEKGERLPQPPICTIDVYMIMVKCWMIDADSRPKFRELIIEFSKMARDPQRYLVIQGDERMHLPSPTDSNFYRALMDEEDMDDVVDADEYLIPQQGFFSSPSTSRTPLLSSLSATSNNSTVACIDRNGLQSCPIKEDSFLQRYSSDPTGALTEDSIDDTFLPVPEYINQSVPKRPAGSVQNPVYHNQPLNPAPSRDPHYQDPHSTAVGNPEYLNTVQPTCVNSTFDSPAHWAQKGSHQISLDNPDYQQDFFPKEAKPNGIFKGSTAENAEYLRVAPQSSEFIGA
Chain of Dickkopf-related protein 1 (Homo sapiens) (O94907 whole entry, looked up): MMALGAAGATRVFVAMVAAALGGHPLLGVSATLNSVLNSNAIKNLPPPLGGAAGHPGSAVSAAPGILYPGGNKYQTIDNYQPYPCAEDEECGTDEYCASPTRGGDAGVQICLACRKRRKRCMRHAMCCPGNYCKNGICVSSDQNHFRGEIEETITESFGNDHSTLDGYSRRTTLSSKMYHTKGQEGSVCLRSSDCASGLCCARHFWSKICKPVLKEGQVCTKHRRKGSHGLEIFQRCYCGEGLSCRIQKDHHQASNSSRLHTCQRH
Chain of Fibroblast growth factor 10 (Homo sapiens) (O15520 whole entry, looked up): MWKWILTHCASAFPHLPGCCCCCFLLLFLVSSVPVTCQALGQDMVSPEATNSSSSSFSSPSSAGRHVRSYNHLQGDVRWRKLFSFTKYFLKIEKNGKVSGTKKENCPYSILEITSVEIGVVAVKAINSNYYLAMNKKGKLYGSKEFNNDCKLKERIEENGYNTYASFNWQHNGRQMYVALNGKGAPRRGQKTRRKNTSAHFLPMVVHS

Regarding `O=C1[C@H]2[C@H]3[C@H](O)[C@H](O)CC(=NOC[C@@H](O)COCc4ccco4)[C@H]3CC[C@H]2C(=O)N1c1cccc(Oc2ccccc2)c1`, the composite z-score is 0.846 in [1]; -0.317 in [2]; 0.166 in assay [3]; -0.86 in assay [5]; -0.686 in [6]; -0.249 in assay [7]. The composite z-score in [8] was -0.65; in assay [9], -0.547; in assay [10], 0.624; in [11], -0.496; in [13], -1.1; in assay [14], -0.876. Besides, the composite z-score in [15] is -0.344; in assay [16] it was -0.0792; in assay [17] it was -0.138; in assay [18], -0.0671; in assay [19] it was 0.103; in [20], -0.572. Further, the z-score was -0.716 (inactive) in assay [4] and 0.126 in assay [12].
Regarding `O=C1O[C@@H](c2ccccc2)[C@@H](c2ccccc2)N2[C@@H](c3ccc(OCCO)cc3)[C@]3(C(=O)Nc4ccc(C#CCCO)cc43)[C@@H](C(=O)N3CCCCCCC3)[C@H]12`, the composite z-score in assay [1] turned out to be 1.85; in [2], 2.25; in assay [3], 1.13; in assay [5], 1.22; in assay [6], 1.32; in assay [7], 0.744. The composite z-score in assay [8] is 1.55; in assay [9] it was 1.78; in [10], 1.71; in [11] it was -0.516; in [13], 1.07; in [14], 2.62. Also, the composite z-score in assay [15] is 1.06; in assay [16], 0.935; in [17], 2.18; in assay [18], 2.81; in assay [19], 4.07; in assay [20], 2.78. Further, the results for the z-score in [4] and in assay [12] were -0.277 (inactive) and -0.777, respectively.
For `CCCC[C@@H]1C[C@H]1[C@@H](NS(=O)(=O)c1cccc2cccnc12)c1ccc(-c2ccccc2)cc1`, the composite z-score in assay [1] is -0.383; in assay [2], 0.583; in assay [3] it was 1.09; in [5], 0.0068; in assay [6], -0.356; in [7] it was -1.26. Moreover, the composite z-score in [8] is -0.417; in assay [9], -0.475; in assay [10], 0.76; in assay [11], 0.97; in assay [13], -0.732; in assay [14] it was 0.691. For the same compound, the composite z-score in [15] is 1.23; in assay [16] it was 0.138; in assay [17] it was -0.01; in assay [18], 1.31; in assay [19], 0.0258; in [20], 0.231. Moreover, the z-score was 1.19 (inactive) in assay [4] and -0.122 in [12].
Regarding `Cc1ccc(S[C@]2(C(=O)NCC(F)(F)F)CC(=O)N(Cc3ccccc3Cl)[C@@H]2c2ccc(CO)cc2I)cc1`, the composite z-score is 1.23 in assay [1]; 0.122 in [2]; 0.828 in [3]; -0.798 in assay [5]; -0.457 in assay [6]; -1.15 in assay [7]. Further, the composite z-score in [8] is -0.978; in [9], -1.05; in assay [10], 0.117; in [11], 0.859; in assay [13], -0.692; in [14], -0.391. Also, the composite z-score in assay [15] was -0.0928; in assay [16] it was -0.12; in assay [17], -0.0035; in assay [18], -0.383; in [19], -0.373; in assay [20], 2.06. Also, the z-score in assay [4] is -1.34 (inactive); in assay [12] it was -1.16.
With `C=CCOC(=O)[C@H]1[C@@H]2C(=O)O[C@@H](c3ccccc3)[C@@H](c3ccccc3)N2[C@@H](c2ccc(OCCOC(=O)[C@H]3C[C@H]4C(=O)N[C@@H](Cc5ccccc5)C(=O)N4[C@H]3c3ccc(O)cc3)cc2)[C@]12C(=O)Nc1ccccc12`, the composite z-score in assay [1] is 1.4; in [2], -0.206; in [3], -0.361; in assay [5], 1.15; in [6] it was 1.18; in [7] it was 0.892. Further, the composite z-score in [8] is 1.22; in assay [9] it was 1.06; in assay [10], -1.01; in [11], 0.516; in assay [13], 0.933; in assay [14], 0.743. In addition, the composite z-score was 0.0731 in assay [15]; -0.0735 in assay [16]; -0.0709 in assay [17]; -0.112 in assay [18]; 0.985 in assay [19]; 1.46 in assay [20]. In addition, the z-score in assay [4] is 0.72 (inactive); in assay [12] it was -1.32.
